Test results reported in PubChem BioAssay (Tox21).
Activity calls are given as the source filed them. Calls come from the whole dose curve; as a rule, active = well fitted activation curve with a large enough effect in the repeat runs; inconclusive = weak or mixed curves; inactive = flat fitted curve, though single readings scatter.

Assay: Caspase-3/7 induction in CHO-K1 cells by small molecules, qHTS assay (AID 1346980); note: nearly all actives have a fitted effect of over 15% in size
Settings: CHO-K1 caspase-3/7 induction, Caspase-Glo luminescence, 17 h; series mostly up to 92.4 µM
Source text: National Center for Advancing Translational Sciences [NCATS]
NIH Chemical Genomics Center [NCGC]
U.S. Environmental Protection Agency [EPA]
National Institutes of Environmental Health Sciences [NIEHS]
National Toxicology Program [NTP]
Apoptosis is a process of programmed cell death and plays a central role in the development of multicellular organisms. It is a highly regulated process and induces cell death by activating caspases, which are the members of cysteine aspartic acid-specific protease (caspase) family. Caspases involved in apoptosis are classified by their mechanism of action as initiator caspases (caspase-2, -8, -9 and -10) and executioner caspases (caspase-3, -6, and -7). Inhibition of apoptosis results in number of cancers, autoimmune diseases, inflammatory diseases and viral infection. To identify small molecule compounds that induce apoptosis, a homogeneous, luminescent Caspase-Glo 3/7 assay was used. Wild type CHO-K1 cells were used to screen Tox21 libraries for identifying caspase-3/7 activity inducers.
CHO-K1 cells were dispensed at 1,500 per well in 5uL of culture medium into white solid bottom 1536-well plates (Corning Life Sciences, Corning, NY) using a Multidrop Combi (Thermo Scientific, Waltham, MA) dispenser. The assay plates were incubated at 37 C and 5% CO2 for 5hr, and then 23nL of compounds dissolved in DMSO and positive control were transferred using a Pintool station (Wako, San Diego, CA). The assay plates were incubated at 37C and 5% CO2 for 17hr. For caspase-3/7 activity read, 4uL of Caspase-Glo 3/7 reagent (Promega Corporation, Madison, WI) was added to each well of the assay plates using Flying Reagent Dispenser (FRD, Aurora Discovery, San Diego, CA) and incubated the assay plates at room temperature for 30min. The luminescence signal was quantified using a ViewLux plate reader (Perkin Elmer, Shelton, CT).
% is set by controls: 0 for no effect and ±100 for the full control effect.

**Q.** With `Nc1c(Cl)c(F)nc(OCC(=O)O)c1Cl` as the molecule, how does the outcome read?
**A.** Its outcome is “inactive”.

**Q.** Which outcome does the source give for `CCOP(=S)(OCC)Oc1ccc(Cl)cc1Cl` here?
**A.** The outcome was “inactive”.

**Q.** With `C=CCCC#N` as the molecule, how does the outcome read?
**A.** The outcome was “inactive”.

**Q.** With `N[C@@H]1C[C@H]1c1ccccc1` as the molecule, how does the outcome read?
**A.** Its outcome is “inactive”.

**Q.** With `CCCC(C)C1(CC)C(=O)N=C(S)NC1=O` (stereo not given) as the molecule, how does the outcome read?
**A.** Its outcome is “inactive”.

**Q.** Which outcome does the source give for `O=C(Cl)C(Cl)Cl` here?
**A.** Its outcome is “inactive”.

**Q.** With `O=C(CCl)NCO` as the molecule, how does the outcome read?
**A.** The outcome was “inactive”.

**Q.** For `CON(C)C(=O)Nc1ccc(Br)cc1`, which outcome is on record?
**A.** Its outcome is “inactive”.

**Q.** For `C/C=C/CC#N`, which outcome is on record?
**A.** Its outcome is “inactive”.

**Q.** For `COc1ccccc1OC`, which outcome is on record?
**A.** The outcome was “inactive”.

**Q.** Which outcome does the source give for `CC[C@@H](CO)NC(=O)[C@@H]1C=C2c3cccc4[nH]cc(c34)C[C@H]2N(C)C1` here?
**A.** The outcome was “inactive”.

**Q.** For `O=c1[nH]c2ccccc2n1C1CCNCC1`, which outcome is on record?
**A.** The outcome was “inactive”.

**Q.** For `O=CCCl`, which outcome is on record?
**A.** Its outcome is “inactive”.

**Q.** With `NC(=O)OCCCc1ccccc1` as the molecule, how does the outcome read?
**A.** The outcome was “inactive”.

**Q.** For `C(COCC1CO1)OCC1CO1` (stereo not given), which outcome is on record?
**A.** Its outcome is “inactive”.

**Q.** Which outcome does the source give for `CS(=O)(=O)c1ccc(C(=O)C2C(=O)CCCC2=O)c(Cl)c1COCC(F)(F)F` here?
**A.** The outcome was “inactive”.

**Q.** With `Oc1ccc2c3c1O[C@H]1[C@@H](O)C=C[C@H]4[C@@H](C2)NCC[C@@]341` as the molecule, how does the outcome read?
**A.** Its outcome is “inactive”.

**Q.** With `CCCOC(=O)Cc1ccc(OCC(=O)N(CC)CC)c(OC)c1` as the molecule, how does the outcome read?
**A.** The outcome was “inactive”.

**Q.** For `N#CN=C1SCCN1Cc1ccc(Cl)nc1`, which outcome is on record?
**A.** The outcome was “inactive”.

**Q.** Which outcome does the source give for `C=CC(=O)OCCN(C)C` here?
**A.** Its outcome is “inactive”.

**Q.** For `C[C@H](N)C(=O)c1ccccc1`, which outcome is on record?
**A.** Its outcome is “inactive”.

**Q.** For `COC(=O)c1ccccc1CS(=O)(=O)NC(=O)Nc1nc(OC)cc(OC)n1`, which outcome is on record?
**A.** Its outcome is “inactive”.

**Q.** For `Cc1ccc2c(c1)C1CN(C)CCC1N2` (stereo not given), which caspase-3/7 activation is on record?
**A.** Its caspase-3/7 activation is -0.28% [at 19 µM] (inactive).

**Q.** With `CC(C)(N)Cc1ccccc1Cl` as the molecule, how does the outcome read?
**A.** The outcome was “inactive”.

**Q.** For `Cc1ccc(-c2nc3ccc(C)cn3c2CC(=O)N(C)C)cc1`, which outcome is on record?
**A.** Its outcome is “inactive”.

**Q.** With `NCCOS(=O)(=O)O` as the molecule, how does the outcome read?
**A.** The outcome was “inactive”.

**Q.** Which outcome does the source give for `CNC(=O)O/N=C(/CSC)C(C)(C)C` here?
**A.** The outcome was “inactive”.

**Q.** Which outcome does the source give for `O=[N+]([O-])CCO` here?
**A.** Its outcome is “inactive”.

**Q.** Which outcome does the source give for `C=CCC1(C(C)CC)C(=O)NC(=O)NC1=O` (stereo not given) here?
**A.** Its outcome is “inactive”.

**Q.** For `CCOC(=O)C(SP(=S)(OC)OC)c1ccccc1` (stereo not given), which outcome is on record?
**A.** Its outcome is “inactive”.

**Q.** Which outcome does the source give for `CCCCCCCCSC(=O)Oc1cc(Cl)nnc1-c1ccccc1` here?
**A.** Its outcome is “inactive”.

**Q.** Which outcome does the source give for `CCCCOC(C)=O` here?
**A.** Its outcome is “inactive”.

**Q.** With `CC(Cl)(Cl)Cl` as the molecule, how does the outcome read?
**A.** Its outcome is “inactive”.

**Q.** Which outcome does the source give for `CCSC(=O)Cl` here?
**A.** The outcome was “inactive”.

**Q.** For `CNC(=O)NC(O)C(Cl)(Cl)Cl` (stereo not given), which outcome is on record?
**A.** Its outcome is “inactive”.

**Q.** Which outcome does the source give for `CN(C)CCN(C)C` here?
**A.** Its outcome is “inactive”.

**Q.** With `CCC(C)(C#N)N=NC(C)(C#N)CC` (stereo not given) as the molecule, how does the outcome read?
**A.** The outcome was “inactive”.

**Q.** Which outcome does the source give for `CCCCCCC1CCOC1=O` (stereo not given) here?
**A.** Its outcome is “inactive”.

**Q.** Which outcome does the source give for `CC(C)N(Cc1ccccc1)C(=O)C(C)(C)C` here?
**A.** Its outcome is “inactive”.

**Q.** With `CCc1ccc(C2CCNCC2)cc1` as the molecule, how does the outcome read?
**A.** Its outcome is “inactive”.
